Measurements reported in the supplement of paper PMC10849652.
The full data set covers some 8,800 targets. This sample favours those with a hit. About 0.5% of all pairs of compound and target were hits. Unmarked numbers belong to inactive results.

Key:
Test in all cases: log2 fold change, soluble protein after heating vs DMSO (PISA); higher = thermal stabilisation; K562 lysate, 10 uM; active = over 0.2 and 3.5 SD of the protein, either way, in both replicates (recomputed)
lapatinib = compound: CS(=O)(=O)CCNCc1ccc(-c2ccc3ncnc(Nc4ccc(OCc5cccc(F)c5)c(Cl)c4)c3c2)o1 [lapatinib]
In short: (§1)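 The values are log-two fold changes in thermal stability compared with solvent controls and come from duplicates. They were obtained by TMTpro 16plex LC-MS/MS, with channel sums equalised, on the supernatant after 21,000xg for 90 min. That supernatant came from crude K562 extract at 1 mg/mL protein treated with 10 μM compound for 30 min, heated for 3 min across 48°C-58°C, pooled and brought to 0.5% NP-40 at 4°C.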

pictilisib = compound: CS(=O)(=O)N1CCN(Cc2cc3nc(-c4cccc5[nH]ncc45)nc(N4CCOCC4)c3s2)CC1 [pictilisib]
In short: as §1

crizotinib = compound: C[C@@H](Oc1cc(-c2cnn(C3CCNCC3)c2)cnc1N)c1c(Cl)ccc(F)c1Cl [crizotinib]
In short: as §1

[1] = compound: C[C@H](C1=CC=C(C=C1)C(=O)NC2=C3C=CNC3=NC=C2)N
In short: as §1

duvelisib = compound: C[C@H](Nc1ncnc2nc[nH]c12)c1cc2cccc(Cl)c2c(=O)n1-c1ccccc1 [duvelisib]
In short: as §1

gandotinib = compound: Cc1cc(Nc2cc(CN3CCOCC3)c3nc(C)c(Cc4ccc(Cl)cc4F)n3n2)n[nH]1 [gandotinib]
In short: as §1

tozasertib = compound: Cc1cc(Nc2cc(N3CCN(C)CC3)nc(Sc3ccc(NC(=O)C4CC4)cc3)n2)n[nH]1 [tozasertib]
In short: as §1

doramapimod = compound: Cc1ccc(-n2nc(C(C)(C)C)cc2NC(=O)Nc2ccc(OCCN3CCOCC3)c3ccccc23)cc1 [doramapimod]
In short: as §1

bafetinib = compound: Cc1ccc(NC(=O)c2ccc(CN3CC[C@H](N(C)C)C3)c(C(F)(F)F)c2)cc1Nc1nccc(-c2cncnc2)n1 [bafetinib]
In short: as §1

[2] = compound: Cc1cccc(CC(=O)N2CCc3c2ccc(-c2cn(C)c4ncnc(N)c24)c3F)n1
In short: as §1

Sequence of UniProt Q14807 (Q14807 whole entry, looked up): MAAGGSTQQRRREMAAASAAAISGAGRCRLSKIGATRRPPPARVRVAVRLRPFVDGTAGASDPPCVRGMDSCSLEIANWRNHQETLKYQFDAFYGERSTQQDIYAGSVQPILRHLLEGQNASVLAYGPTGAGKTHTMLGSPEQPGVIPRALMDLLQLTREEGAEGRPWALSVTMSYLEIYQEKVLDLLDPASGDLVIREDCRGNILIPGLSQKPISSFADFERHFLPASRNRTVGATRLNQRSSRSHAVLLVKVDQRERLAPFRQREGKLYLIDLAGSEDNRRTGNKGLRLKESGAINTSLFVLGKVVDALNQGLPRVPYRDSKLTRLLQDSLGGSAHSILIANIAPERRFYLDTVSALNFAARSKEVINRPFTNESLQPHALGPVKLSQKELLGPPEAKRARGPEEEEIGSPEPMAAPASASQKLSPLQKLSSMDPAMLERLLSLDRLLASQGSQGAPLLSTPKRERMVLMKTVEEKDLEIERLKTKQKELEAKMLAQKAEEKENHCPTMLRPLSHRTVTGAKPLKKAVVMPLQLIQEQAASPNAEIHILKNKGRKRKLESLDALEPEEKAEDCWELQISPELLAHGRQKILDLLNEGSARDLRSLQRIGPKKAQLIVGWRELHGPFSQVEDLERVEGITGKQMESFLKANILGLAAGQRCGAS
Sequence of UniProt Q68D91 (Q68D91 whole entry, looked up): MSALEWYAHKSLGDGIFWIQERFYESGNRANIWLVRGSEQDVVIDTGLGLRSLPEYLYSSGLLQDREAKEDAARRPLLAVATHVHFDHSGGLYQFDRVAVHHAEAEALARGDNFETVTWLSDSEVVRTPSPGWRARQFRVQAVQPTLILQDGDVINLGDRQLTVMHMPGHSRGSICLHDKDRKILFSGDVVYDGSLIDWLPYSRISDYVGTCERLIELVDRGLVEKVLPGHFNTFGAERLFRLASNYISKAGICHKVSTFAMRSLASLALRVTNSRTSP
Sequence of UniProt Q9H089 (Q9H089 whole entry, looked up): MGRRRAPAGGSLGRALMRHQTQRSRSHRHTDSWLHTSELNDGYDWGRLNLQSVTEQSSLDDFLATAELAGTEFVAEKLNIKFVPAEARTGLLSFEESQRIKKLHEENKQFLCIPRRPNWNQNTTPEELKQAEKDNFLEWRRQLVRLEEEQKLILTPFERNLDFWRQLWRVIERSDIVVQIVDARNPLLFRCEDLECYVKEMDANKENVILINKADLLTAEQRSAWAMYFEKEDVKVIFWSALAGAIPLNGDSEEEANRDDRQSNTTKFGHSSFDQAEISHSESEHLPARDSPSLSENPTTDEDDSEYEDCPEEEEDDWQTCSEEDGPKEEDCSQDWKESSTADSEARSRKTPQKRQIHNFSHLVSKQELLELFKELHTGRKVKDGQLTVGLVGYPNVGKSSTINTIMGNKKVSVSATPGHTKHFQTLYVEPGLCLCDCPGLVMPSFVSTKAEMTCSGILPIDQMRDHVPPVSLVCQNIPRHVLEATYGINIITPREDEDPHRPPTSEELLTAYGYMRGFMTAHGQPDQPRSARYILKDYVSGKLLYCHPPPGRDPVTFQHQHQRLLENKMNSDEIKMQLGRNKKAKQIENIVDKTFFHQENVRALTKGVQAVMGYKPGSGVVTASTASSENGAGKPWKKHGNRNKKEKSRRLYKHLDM
Sequence of UniProt Q9BV79 (Q9BV79 whole entry, looked up): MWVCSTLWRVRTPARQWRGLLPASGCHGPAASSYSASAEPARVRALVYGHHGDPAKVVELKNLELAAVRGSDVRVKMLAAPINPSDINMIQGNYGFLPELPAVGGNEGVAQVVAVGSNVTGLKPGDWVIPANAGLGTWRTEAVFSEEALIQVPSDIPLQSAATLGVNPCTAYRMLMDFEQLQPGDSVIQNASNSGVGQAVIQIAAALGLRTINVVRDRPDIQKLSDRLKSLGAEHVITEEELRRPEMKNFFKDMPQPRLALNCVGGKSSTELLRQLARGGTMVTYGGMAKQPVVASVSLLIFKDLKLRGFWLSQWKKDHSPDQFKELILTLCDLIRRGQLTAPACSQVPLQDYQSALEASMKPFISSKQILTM
Sequence of UniProt Q8IVT5 (Q8IVT5 whole entry, looked up): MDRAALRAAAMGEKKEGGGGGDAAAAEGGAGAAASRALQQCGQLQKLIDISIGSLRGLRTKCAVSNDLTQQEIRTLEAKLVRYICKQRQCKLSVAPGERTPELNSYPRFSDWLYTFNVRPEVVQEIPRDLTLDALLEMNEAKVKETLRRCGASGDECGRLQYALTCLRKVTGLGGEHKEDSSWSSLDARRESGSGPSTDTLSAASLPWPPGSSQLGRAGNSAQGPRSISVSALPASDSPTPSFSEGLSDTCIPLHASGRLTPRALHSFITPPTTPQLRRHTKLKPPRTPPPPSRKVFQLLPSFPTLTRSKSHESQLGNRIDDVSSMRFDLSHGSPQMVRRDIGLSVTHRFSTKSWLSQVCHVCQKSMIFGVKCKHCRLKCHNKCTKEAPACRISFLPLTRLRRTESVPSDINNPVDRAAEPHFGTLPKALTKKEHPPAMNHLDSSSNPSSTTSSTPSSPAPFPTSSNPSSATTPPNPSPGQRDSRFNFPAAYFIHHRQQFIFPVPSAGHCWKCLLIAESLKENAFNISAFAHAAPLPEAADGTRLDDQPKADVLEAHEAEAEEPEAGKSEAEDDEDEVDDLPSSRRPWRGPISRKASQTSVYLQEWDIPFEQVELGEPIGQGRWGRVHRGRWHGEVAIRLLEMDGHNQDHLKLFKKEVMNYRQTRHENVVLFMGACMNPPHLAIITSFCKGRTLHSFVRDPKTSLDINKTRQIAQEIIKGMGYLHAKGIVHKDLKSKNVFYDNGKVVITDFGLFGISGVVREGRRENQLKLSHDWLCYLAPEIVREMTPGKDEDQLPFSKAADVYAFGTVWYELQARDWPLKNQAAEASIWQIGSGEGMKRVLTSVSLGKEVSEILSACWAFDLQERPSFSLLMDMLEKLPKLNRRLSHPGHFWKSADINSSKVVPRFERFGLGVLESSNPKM
Sequence of UniProt P27361 (P27361 whole entry, looked up): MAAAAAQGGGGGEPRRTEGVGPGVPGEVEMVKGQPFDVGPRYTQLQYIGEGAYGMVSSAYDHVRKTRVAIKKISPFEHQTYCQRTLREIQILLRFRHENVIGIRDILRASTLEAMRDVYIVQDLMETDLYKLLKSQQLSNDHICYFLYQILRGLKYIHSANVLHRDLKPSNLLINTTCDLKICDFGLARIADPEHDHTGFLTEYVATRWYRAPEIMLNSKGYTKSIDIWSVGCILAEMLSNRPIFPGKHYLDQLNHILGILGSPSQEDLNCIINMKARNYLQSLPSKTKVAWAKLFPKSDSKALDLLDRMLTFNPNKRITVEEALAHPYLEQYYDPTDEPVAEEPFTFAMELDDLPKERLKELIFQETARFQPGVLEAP
Sequence of UniProt Q15031 (Q15031 whole entry, looked up): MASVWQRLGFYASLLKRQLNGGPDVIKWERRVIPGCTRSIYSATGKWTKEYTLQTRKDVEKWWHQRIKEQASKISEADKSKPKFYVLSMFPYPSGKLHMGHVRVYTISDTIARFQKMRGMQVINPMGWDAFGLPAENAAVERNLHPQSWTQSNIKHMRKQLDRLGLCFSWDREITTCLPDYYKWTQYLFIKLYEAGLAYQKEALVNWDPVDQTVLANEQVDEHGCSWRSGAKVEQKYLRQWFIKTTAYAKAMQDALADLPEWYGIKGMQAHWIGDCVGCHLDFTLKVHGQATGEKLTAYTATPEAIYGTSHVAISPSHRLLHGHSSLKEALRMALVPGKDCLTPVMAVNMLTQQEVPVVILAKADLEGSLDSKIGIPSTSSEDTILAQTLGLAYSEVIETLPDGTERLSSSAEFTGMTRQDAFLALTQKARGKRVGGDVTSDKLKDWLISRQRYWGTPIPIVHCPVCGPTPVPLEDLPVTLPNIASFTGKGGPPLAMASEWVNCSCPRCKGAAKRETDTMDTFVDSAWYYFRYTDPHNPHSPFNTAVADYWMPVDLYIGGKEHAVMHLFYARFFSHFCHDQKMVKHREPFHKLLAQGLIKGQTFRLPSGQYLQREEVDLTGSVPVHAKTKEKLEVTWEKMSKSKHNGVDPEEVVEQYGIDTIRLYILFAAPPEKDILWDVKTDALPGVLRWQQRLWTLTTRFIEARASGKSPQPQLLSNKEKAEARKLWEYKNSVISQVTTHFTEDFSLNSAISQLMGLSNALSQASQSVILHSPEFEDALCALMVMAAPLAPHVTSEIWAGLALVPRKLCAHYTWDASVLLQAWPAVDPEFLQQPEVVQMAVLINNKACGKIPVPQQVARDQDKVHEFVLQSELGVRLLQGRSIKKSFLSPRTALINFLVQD
Sequence of UniProt Q16644 (Q16644 whole entry, looked up): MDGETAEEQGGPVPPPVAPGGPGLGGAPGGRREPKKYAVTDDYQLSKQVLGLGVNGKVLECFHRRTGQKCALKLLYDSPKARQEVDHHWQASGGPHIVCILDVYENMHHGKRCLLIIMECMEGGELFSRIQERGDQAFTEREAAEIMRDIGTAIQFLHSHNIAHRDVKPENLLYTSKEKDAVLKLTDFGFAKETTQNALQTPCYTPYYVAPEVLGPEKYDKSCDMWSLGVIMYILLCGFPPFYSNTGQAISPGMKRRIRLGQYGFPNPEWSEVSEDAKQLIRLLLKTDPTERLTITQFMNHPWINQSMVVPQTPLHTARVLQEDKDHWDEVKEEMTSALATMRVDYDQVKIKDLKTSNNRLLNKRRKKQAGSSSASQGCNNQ
Sequence of UniProt A9UHW6 (A9UHW6 whole entry, looked up): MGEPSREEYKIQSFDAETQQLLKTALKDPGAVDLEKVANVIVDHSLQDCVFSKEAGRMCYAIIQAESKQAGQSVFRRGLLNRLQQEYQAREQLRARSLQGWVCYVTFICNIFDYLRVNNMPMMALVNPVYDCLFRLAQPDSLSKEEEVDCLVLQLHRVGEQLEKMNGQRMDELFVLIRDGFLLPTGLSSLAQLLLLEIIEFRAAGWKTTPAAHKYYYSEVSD
Sequence of UniProt O95777 (O95777 whole entry, looked up): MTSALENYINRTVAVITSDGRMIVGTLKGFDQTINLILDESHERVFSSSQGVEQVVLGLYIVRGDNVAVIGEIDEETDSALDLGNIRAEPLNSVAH

Row | Target | log2 fold change (lapatinib) | log2 fold change (pictilisib) | log2 fold change (crizotinib) | log2 fold change [1] | log2 fold change (duvelisib) | log2 fold change (gandotinib) | log2 fold change (tozasertib) | log2 fold change (doramapimod) | log2 fold change (bafetinib) | log2 fold change [2]
1 | LARP4B (UniProt Q92615) | 0.01 | 0.016 | -0.019 | -0.051 | -0.033 | 0.029 | -0.009 | -0.044 | -0.047 | 0.096
2 | MAP4 (UniProt E7EVA0) | 0.002 | -0.054 | -0.163 | -0.096 | 0.012 | 0.007 | 0.055 | 0.017 | -0.055 | 0.008
3 | KIFC1 (UniProt Q9BW19) | -0.021 | -0.013 | -0.019 | -0.016 | -0.003 | -0.05 | 0.047 | 0.021 | -0.027 | 0.031
4 | MAP7D3 (UniProt Q8IWC1) | 0.033 | 0.01 | -0.006 | -0.055 | -0.068 | 0.021 | 0.066 | 0.065 | -0.128 | 0.06
5 | MAP2K7 isoform 4 (UniProt O14733) | 0.004 | 0.204 | -0.05 | 0.081 | -0.048 | -0.042 | -0.04 | 0.052 | -0.06 | 0.002
6 | MPI (UniProt P34949) | 0.02 | -0.017 | -0.029 | 0.174 | 0.007 | -0.055 | -0.043 | 0.032 | 0.013 | -0.014
7 | MRPL27 (UniProt Q9P0M9) | 0.02 | 0.017 | -0.046 | 0.658 (active) | 0.02 | -0.249 | 0.029 | 0.011 | 0.012 | -0.076
8 | MED25 isoform 3 (UniProt Q71SY5) | 0.018 | -0.05 | -0.05 | 0.053 | 0.063 | -0.095 | -0.109 | -0.042 | -0.023 | -0.052
9 | MIF4GD isoform 3 (UniProt A9UHW6) | -0.008 | -0.054 | 0.012 | 0.023 | 0.041 | 0.021 | 0.005 | 0.025 | -0.03 | 0.013
10 | KLC4 isoform 3 (UniProt Q9NSK0) | -0.002 | -0.053 | -0.027 | 0.019 | 0.029 | -0.074 | -0.021 | 0.034 | -0.018 | 0.001
11 | LLGL1 (UniProt Q15334) | -0.005 | -0.058 | -0.025 | 0.263 (active) | 0.096 | -0.011 | 0.054 | 0.006 | -0.104 | -0.019
12 | LARS2 (UniProt Q15031) | -0.012 | -0.073 | -0.047 | 0.014 | -0.039 | -0.2 | 0.054 | 0.012 | -0.067 | 0.044
13 | LSM8 (UniProt O95777) | -0.005 | -0.067 | 0.02 | -0.028 | 0.002 | 0.007 | 0.037 | 0.016 | 0.176 | 0.026
14 | METTL7A (UniProt Q9H8H3) | 0.023 | 0.019 | 0.177 | -0.019 | 0.021 | 0.226 | -0.081 | 0.071 | 0.048 | 0.019
15 | MAPK3 (UniProt P27361) | -0.028 | 0 | -0.01 | -0.021 | -0.01 | 0.089 | -0.038 | -0.023 | 0.021 | -0.043
16 | MAP4 (UniProt P27816) | -0.002 | 0.012 | 0.013 | -0.032 | -0.004 | 0.058 | -0.014 | -0.044 | 0.018 | -0.007
17 | KSR1 (UniProt Q8IVT5) | -0.107 | 0.064 | -0.015 | 0.006 | -0.026 | -0.087 | 0.017 | -0.065 | -0.038 | -0.156
18 | MAPKAPK3 (UniProt Q16644) | 0 | -0.013 | -0.026 | 0.034 | -0.038 | -0.044 | 0.046 | -0.025 | 0.026 | -0.014
19 | LRPPRC (UniProt P42704) | -0.01 | 0.048 | -0.062 | 0.058 | -0.005 | -0.189 | 0.023 | 0.022 | -0.008 | 0.045
20 | MLH1 (UniProt P40692) | -0.006 | 0.001 | -0.085 | -0.035 | 0.016 | -0.04 | -0.043 | 0.013 | -0.063 | 0.038
21 | MECR (UniProt Q9BV79) | -0.028 | -0.038 | 0.007 | -0.11 | 0.007 | 0.045 | 0.007 | 0.02 | -0.005 | 0.013
22 | LSG1 (UniProt Q9H089) | -0.002 | -0.044 | -0.191 | -0.099 | -0.075 | 0.037 | -0.03 | 0.085 | -0.077 | 0.072
23 | MAPKAPK2 (UniProt P49137) | -0.04 | -0.05 | -0.014 | 0.046 | 0.033 | -0.03 | 0.004 | 0.092 | -0.037 | 0.018
24 | MCCC1 (UniProt Q96RQ3) | -0.022 | -0.038 | -0.004 | 0.106 | 0.017 | -0.14 | -0.019 | 0.003 | -0.048 | -0.093
25 | MACROD1 (UniProt Q9BQ69) | 0.011 | -0.013 | -0.066 | 0.084 | 0.04 | -0.017 | -0.03 | -0.012 | -0.102 | 0.052
26 | KIF22 (UniProt Q14807) | -0.149 | -0.07 | -0.29 | -0.201 | -0.02 | 0.238 | -0.043 | -0.009 | -0.068 | 0.33
27 | MLXIP (UniProt Q9HAP2) | -0.009 | -0.049 | -0.023 | -0.052 | -0.078 | -0.032 | 0.019 | 0.009 | -0.01 | 0.043
28 | MBLAC2 (UniProt Q68D91) | -0.012 | -0.008 | 0.025 | -0.027 | 0.038 | 0.036 | 0.084 | 0.033 | -0.049 | 0.006
29 | MARK1 (UniProt Q9P0L2) | 0.037 | -0.065 | -0.175 | 0.026 | -0.002 | -0.192 | -0.084 | 0.155 | -0.034 | 0.05
30 | LETM1 (UniProt O95202) | -0.001 | 0.004 | -0.043 | 0.015 | -0.018 | 0.03 | 0.005 | -0.01 | -0.049 | -0.085
